Assay results as given in publication PMC4336329 (PLoS ONE, 2015).
Out of some 310,000 compounds screened, about 14,000 (4.5%) showed an effect of 50% or more. Effects have a minus sign here. What follows is part of a selection rich in strong results, with near analogues and random picks from the rest.

The compounds below were run against human ether-à-go-go-related gene (hERG) potassium channel (human, UniProt Q12809) (assay: primary screen, population patch clamp on CHO cells stably expressing hERG; higher = less effect of the substance).
human ether-à-go-go-related gene (hERG) potassium channel, sequence (Q12809 whole entry, looked up): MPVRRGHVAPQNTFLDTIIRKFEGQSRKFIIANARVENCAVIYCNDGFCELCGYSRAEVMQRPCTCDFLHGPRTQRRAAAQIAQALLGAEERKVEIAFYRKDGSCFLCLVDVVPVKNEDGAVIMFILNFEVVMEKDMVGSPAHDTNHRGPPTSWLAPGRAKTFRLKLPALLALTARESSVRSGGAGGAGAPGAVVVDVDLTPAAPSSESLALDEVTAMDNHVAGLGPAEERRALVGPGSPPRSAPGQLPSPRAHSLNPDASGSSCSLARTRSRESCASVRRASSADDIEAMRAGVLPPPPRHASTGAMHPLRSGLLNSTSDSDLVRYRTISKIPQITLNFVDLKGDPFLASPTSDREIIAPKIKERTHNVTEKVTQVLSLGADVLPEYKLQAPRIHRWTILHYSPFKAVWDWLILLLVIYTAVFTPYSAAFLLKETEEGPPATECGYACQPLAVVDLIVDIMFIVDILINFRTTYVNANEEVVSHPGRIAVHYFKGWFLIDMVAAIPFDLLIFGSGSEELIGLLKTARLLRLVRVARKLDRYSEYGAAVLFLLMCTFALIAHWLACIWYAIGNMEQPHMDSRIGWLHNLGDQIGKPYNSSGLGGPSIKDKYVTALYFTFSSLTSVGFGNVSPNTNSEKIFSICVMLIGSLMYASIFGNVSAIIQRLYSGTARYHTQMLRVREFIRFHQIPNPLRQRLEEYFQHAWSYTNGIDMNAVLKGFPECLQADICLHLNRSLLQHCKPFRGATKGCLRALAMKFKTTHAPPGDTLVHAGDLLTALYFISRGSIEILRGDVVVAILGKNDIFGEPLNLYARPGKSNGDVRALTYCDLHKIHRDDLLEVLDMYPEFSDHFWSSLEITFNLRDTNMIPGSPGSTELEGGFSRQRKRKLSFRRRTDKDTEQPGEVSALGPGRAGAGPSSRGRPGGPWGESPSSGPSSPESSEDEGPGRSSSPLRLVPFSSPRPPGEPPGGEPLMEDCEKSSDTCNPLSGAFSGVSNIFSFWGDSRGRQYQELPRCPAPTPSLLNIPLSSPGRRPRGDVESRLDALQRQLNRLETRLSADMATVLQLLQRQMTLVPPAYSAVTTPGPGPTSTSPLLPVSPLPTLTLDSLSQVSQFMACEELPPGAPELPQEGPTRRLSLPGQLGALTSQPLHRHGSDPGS
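Also: peak tail current of the secondary pulse compared with the same well before compound.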

| SMILES | hERG current change (%, negative = inhibition) at 10uM |
| --- | --- |
| O=C(N/N=C/c1cccnc1)c1ccc(NC(=O)c2ccc(F)cc2)cc1 | 8.2% |
| CCCCN1C(=O)NC(=O)C2(Cc3c(nc4ccccn4c3=O)N3CCc4ccccc4C32)C1=O (stereo not shown) | -16.6% |
| CC1CCN(c2nc3ccc(C(=O)NCCCN4CCCCC4)cc3s2)CC1 | -50% |
| CCN(CC)Cc1ccccc1CNC(=O)c1cccc(S(=O)(=O)Nc2ccc3c(c2)OCO3)c1 | -71.3% |
| COc1cc2c(C(=O)N3CCN(C)CC3)c(C)n(-c3ccccc3)c2cc1Br | -54.7% |
| O=C1c2cccc3cccc(c23)C(=O)N1CC1CCN(S(=O)(=O)c2ccc(F)cc2)CC1 | 2.54% |
| COc1ccc(CNC(=O)C(C)N2C(=O)NC(c3ccccc3)(c3ccccc3)C2=O)cc1 (stereo not shown) | -86.5% |
| CN(C)CCCOC(=O)c1ccc(Cl)cc1Cl.Cl | -38.8% |
| CCOC(=O)C1(Cc2ccccc2)CCN(Cc2cccc(OC)c2O)CC1 | -69.6% |
| O=C(Nc1ccccc1)c1cccn(Cc2ccccc2)c1=O | 13.7% |
| Cl.N=c1n(CCO)c2ccccc2n1CCN1CCCCC1 | 6.77% |
| CSc1ccc(CN(C)C(=O)c2cccc(S(=O)(=O)N3CCN(Cc4ccccc4)CC3)c2)cc1 | -1.76% |
| O=C(C1=C[C@H](c2ccc(C(F)(F)F)cc2)C[C@H](OCc2ccc(CO)cc2)O1)N1CCCCCCC1 | -17.7% |
| O=C(NC(=O)N1CCOCC1)c1ccccc1 | 8.08% |
| CC(=O)c1ccc(S(=O)(=O)Nc2ccc(-n3cnnn3)cc2)cc1 | -6.16% |
| Cc1cc(C)c(C(=O)COC(=O)c2cc([N+](=O)[O-])ccc2N2CCOCC2)cc1C | -4.07% |
| C/C=C(/C)C(=O)O[C@H]1[C@@H](O)c2c(ccc3ccc(=O)oc23)OC1(C)C | 3.92% |
| O=C(N/N=C/c1cccc([N+](=O)[O-])c1)C1COc2ccccc2O1 (stereo not shown) | -29.1% |
| O=C(NCCc1c[nH]c2ccccc12)C(F)(F)F | 3.79% |
| Cc1ccc(-c2noc(CCC(=O)NCCN3CCOCC3)n2)cc1 | 4.65% |
| COc1ccc(C(O)c2coc3ccc(O)c(CN(C)C)c23)cc1 (stereo not shown) | -47.9% |
| CCc1c(C)nc2ncnn2c1N1CCCC(C(=O)Nc2cc(F)ccc2C)C1 (stereo not shown) | -40.6% |

| SMILES | hERG current change (%, negative = inhibition) at 10uM |
| --- | --- |
| CN1CCc2c(OCC(=O)NC3CCCCC3)cccc2C1=O | 13.6% |
| O=C(CCN1CCN(S(=O)(=O)c2ccc(Br)cc2)CC1)Nc1ccccc1F | -31.2% |
| COc1ccc(C(=O)/C=C/c2cccc(OCc3ccccc3)c2)cc1CSCC(=O)O | 7.09% |
| COc1cccc(-c2nc(CS(=O)(=O)CC(=O)Nc3cc(F)ccc3F)c(C)o2)c1 | 8.16% |
| O=C(Nc1ccc([N+](=O)[O-])cc1)C1COc2ccccc2O1 (stereo not shown) | 0.793% |
| Cc1cc(=O)oc2cc(OC(C)C(=O)NC3CCN(Cc4ccccc4)CC3)ccc12 (stereo not shown) | -79.2% |
| Cc1cccc(CN2CCC(CNC(=O)Cn3ncc4c([nH]c5ccccc54)c3=O)CC2)c1 | -23.1% |
| Cc1cnc(C(=O)NCCc2ccc(Cl)cc2)cn1 | -15.8% |
| Cc1nn2c(N)c(C#N)cnc2c1-c1ccc(Cl)cc1 | -0.156% |
| CC(C)NC(=O)C(=O)NCCCN1CCOCC1 | 25.1% |
| COc1cc(C)c(S(=O)(=O)NOCc2ccc([N+](=O)[O-])cc2)c(C)c1C | 8.43% |
| O=C(CCNC(=O)c1ccc([N+](=O)[O-])cc1)Nc1ccc(S(=O)(=O)N2CCOCC2)cc1 | 2.67% |
| Cc1cc2ccc3ccccc3c2cc1CN(C)C.Cl | -51.9% |
| Cc1cc(C)c(C#N)c(SCc2ccc([N+](=O)[O-])cc2)n1 | 15.9% |
| Cc1ccc(-n2c(=O)c3c(C)c(C)sc3n(Cc3cc(=O)n4ccccc4n3)c2=O)cc1C | -4.43% |
| Clc1ccc(N2CCN(Cc3ccc(Br)o3)CC2)cc1 | 7.93% |
| Oc1ccc(-c2cccc(-c3ccc(O)cc3)n2)cc1 | 15.5% |
| COc1ccc(OC)c(CN2CCN(C(=O)c3cccc(S(=O)(=O)Nc4ccccc4OC)c3)CC2)c1 | -38.2% |
| O=C1c2ccccc2C(=O)N1CCCn1c(=O)oc2ccccc21 | 11.4% |
| Br.C=CCN1CCc2cccc3c2[C@H]1Cc1ccc(O)c(O)c1-3 | -19.3% |
| COc1ccc(NC(=O)Cn2nnc(C(=O)NCc3cccs3)c2N)cc1 | 13.9% |
| O=C(N/C(=C/c1ccccc1)C(=O)N1CCCCC1)c1ccccc1 | 29.9% |

| SMILES | hERG current change (%, negative = inhibition) at 10uM |
| --- | --- |
| CC(C)(C)NC(=O)COc1ccc(CNc2ccc3[nH]c(=O)[nH]c3c2)cc1 | -1.87% |
| COc1ccc(-c2cc(C(F)F)nc(-n3nc(C)cc3C)n2)cc1 | 11.7% |
| COc1ccc(CCNCC(O)COc2cccc(Br)c2)cc1 (stereo not shown) | -50% |
| COc1ccc(NC(=O)NCCCN2CCN(c3ccccc3F)CC2)cc1 | -63.6% |
| Cc1cc(C(=O)NCCC(c2ccccc2)c2ccccc2)c(C)o1 | -17.5% |
| COc1ccc(OCC(=O)N2CCN(Cc3ccc4c(c3)OCO4)CC2)cc1 | -12.2% |
| N#CCC(=O)N1CCN(Cc2ccc3c(c2)OCO3)CC1 | 16.3% |
| Cc1ccc2nc(N(CCCN(C)C)C(=O)CN3C(=O)c4ccccc4C3=O)sc2c1.Cl | -47.5% |
| CCN1C(=O)C(CC(=O)Nc2ccc(OC)cc2)N(CCCN2CCN(c3ccc(F)cc3)CC2)C1=S (stereo not shown) | -37.6% |
| CCOC(=O)c1ccc(NC(=O)C(=O)NCc2ccco2)cc1 | 15.7% |
| CN(CC(=O)Nc1ccc(Cl)c(C(F)(F)F)c1)C(=O)C1CC(=O)N(Cc2ccco2)C1 (stereo not shown) | -20.1% |
| CCN(CC)CCOC(=O)c1ccc(NC(=S)NC(=O)/C=C/c2ccco2)cc1 | -0.561% |
| CCCCNC(=O)C1CCN(S(=O)(=O)c2ccc3c(c2)CC(C)N3C(=O)C2CC2)CC1 (stereo not shown) | 1.16% |
| CN1CCN(c2ccc(C(N)=O)cc2[N+](=O)[O-])CC1 | 7.57% |
| C=C[C@]1(C)C[C@@H](OC(=O)CSCCN(CC)CC)[C@]2(C)C(C)CC[C@]3(CCC(=O)[C@H]32)[C@@H](C)[C@@H]1O.O=C(O)/C=C/C(=O)O (stereo partly shown) | -68.3% |
| Cc1ccc(NC(=O)C2CCCN(c3ncnc4c3nc3n4CCCCC3)C2)nc1 (stereo not shown) | -62.5% |
| OCCC1CN(Cc2cccn2-c2nccs2)CCN1C1CCCCC1 (stereo not shown) | -37.8% |
| C=C(C)[C@@H]1CC=C(CN2CCC(N3CCC(C(=O)N4CCCC4)CC3)CC2)CC1 | -82.2% |
| CCOc1ccc(CN2CCCC(CNC(=O)c3ccc(F)cc3)C2)cc1CO (stereo not shown) | -68.1% |
| O=C(COc1ccccc1)NCC(c1ccco1)N1CCN(c2ccc(F)cc2)CC1 (stereo not shown) | -41% |
| Cn1c(SCc2ccc(Cl)cc2)nnc1-c1ccc2nonc2c1 | 0.685% |
| Cc1nn(-c2cc(Cl)ccc2Cl)c(C)c1C(=O)O | 13.2% |

| SMILES | hERG current change (%, negative = inhibition) at 10uM |
| --- | --- |
| COc1ccc(N2CCN(C(CNC(=O)COc3ccccc3)c3ccco3)CC2)cc1 (stereo not shown) | -67% |
| CCOC(=O)N1CCN(CCC(=O)c2ccc(Cl)cc2)CC1.Cl | -40.9% |
| Cc1ccc(NC(=O)NCCN2CCN(C(=O)Nc3ccc(C)cc3)CC2)cc1 | -36.4% |
| COc1ccc(N2CCN(C(=O)c3cccc(F)c3)CC2)c([N+](=O)[O-])c1 | -73.2% |
| COc1ccc(CN(CCCN2CCOCC2)C(=O)Nc2ccccc2)cc1OC | -10.9% |
| CCN(CC)CCN(C(=O)c1ccc(S(=O)(=O)N(CC)c2ccccc2)cc1)c1nc2c(OC)ccc(OC)c2s1.Cl | -27% |
| Cc1cc(C)cc(N(CCC#N)C(=O)COC(=O)CCc2c[nH]c3ccccc23)c1 | -32.6% |
| CN(CC1CCN(CCc2cccc(C(F)(F)F)c2)CC1)C(=O)c1ccc(F)cc1F | -69.9% |
| Cc1ccc(OCC(=O)NCCc2c[nH]c3ccccc23)cc1 | 17.1% |
| COC(=O)C1CCN(C(=O)c2ccccc2NC(C)=O)CC1 | 16.8% |
| COc1ccc(C(=O)N2CCN(c3nc(C4CC4)nc4sc(C)c(C)c34)CC2)cc1.Cl | -23.8% |
| Cc1ccc(C)c(N2CCN(S(=O)(=O)c3ccc4c(c3)OCCO4)CC2)c1 | 3.7% |
| CCOC(=O)c1cnc(SCCN2CCOCC2)nc1N | 9.59% |
| Cc1cc(C)nc(S/C=C/C(=O)c2ccccc2F)n1 | 5.02% |
| Cc1ccc2c(c1)NC(=O)C(CC(=O)NCc1ccc(F)cc1)O2 (stereo not shown) | -9.72% |
| O=C(COC(=O)C1=NNC(=O)CC1)NCCc1ccccc1 | 17.4% |
| COc1ccc(-c2sc(Nc3ccccc3)n[n+]2-c2ccc(F)cc2)c(C)c1C.[Cl-] | -74.5% |
| O=C(COc1ccc2ccccc2c1)NNC(=O)c1ccc([N+](=O)[O-])cc1 | -1.08% |
| CCN(CC)CCN(C(=O)c1ccc(Br)s1)c1nc2cc3c(cc2s1)OCO3.Cl | -12% |
